{"source": "PubChem BioAssay", "key": {"[1]": {"experiment": "apoptosome-driven caspase-3 activation blockers – biochemical, fluorescence, DEVD-Rh110, 20 µM, confirmation (AID 504614;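 active means mean inhibition of at least 40% at 20 µM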;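 further: plate controls were DMSO wells for no effect and DEVD-CHO caspase inhibitor control wells for full effect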)", "conditions": "reconstituted apoptosome, caspase-3 DEVD-Rh110 fluorescence; at 20 µM; stronger effect = higher value"}, "[2]": {"experiment": "detection-step artefacts after completed caspase reaction – biochemical, fluorescence, Rh110, 20 µM, artefact control for Apaf-1 inhibitor project, confirmation (AID 504615;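 active means signal rise of 40% or more at 20 µM, treated as a fluorescence artifact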)", "conditions": "quenched caspase reaction, at 20 µM, stronger effect = higher value"}, "[3]": {"experiment": "fluorescence interference of Apaf-1 inhibitor hits, dose response, artefact control for Apaf-1 inhibitor project (AID 588538)", "conditions": "fluorescence interference counterscreen, Apaf-1 assay format"}, "[4]": {"experiment": "Brca1-Bard1 BiLC signal decrease – luminescence, single concentration, counter-screen for Mdm2/MdmX interaction inhibitor project, confirmation (AID 504668)", "conditions": "Brca1/Bard1 bimolecular luciferase complementation counterscreen, at 8 µM, stronger effect = higher value"}, "[5]": {"target": "COP9 signalosome complex subunit 5 (Homo sapiens) (UniProt Q92905)", "sequence (Q92905 whole entry, looked up, one chain of several)": "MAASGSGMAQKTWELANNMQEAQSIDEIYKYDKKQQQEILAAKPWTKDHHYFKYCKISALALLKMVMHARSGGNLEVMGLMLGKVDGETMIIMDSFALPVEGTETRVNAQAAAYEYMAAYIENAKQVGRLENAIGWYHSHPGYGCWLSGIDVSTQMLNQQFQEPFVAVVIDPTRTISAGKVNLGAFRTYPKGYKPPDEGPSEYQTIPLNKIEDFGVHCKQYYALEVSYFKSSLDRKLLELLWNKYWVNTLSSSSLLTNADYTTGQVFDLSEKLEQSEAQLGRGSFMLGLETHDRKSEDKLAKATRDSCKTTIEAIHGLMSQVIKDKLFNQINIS", "experiment": "blockers of CSN-driven cullin deneddylation – biochemical, fluorescence polarization, single concentration, SCF-Nedd8OG substrate, confirmation (AID 720654; in the data active means inhibition above about 50%;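 further: 0% = DMSO with enzyme and 100% = no enzyme wells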)", "conditions": "Csn5 deneddylation of SCF-Nedd8OG, 90 min, at 16.6 µM, stronger effect = higher value"}, "[6]": {"target": "72 kDa type IV collagenase (Homo sapiens) (UniProt P08253)", "sequence (P08253 whole entry, looked up)": "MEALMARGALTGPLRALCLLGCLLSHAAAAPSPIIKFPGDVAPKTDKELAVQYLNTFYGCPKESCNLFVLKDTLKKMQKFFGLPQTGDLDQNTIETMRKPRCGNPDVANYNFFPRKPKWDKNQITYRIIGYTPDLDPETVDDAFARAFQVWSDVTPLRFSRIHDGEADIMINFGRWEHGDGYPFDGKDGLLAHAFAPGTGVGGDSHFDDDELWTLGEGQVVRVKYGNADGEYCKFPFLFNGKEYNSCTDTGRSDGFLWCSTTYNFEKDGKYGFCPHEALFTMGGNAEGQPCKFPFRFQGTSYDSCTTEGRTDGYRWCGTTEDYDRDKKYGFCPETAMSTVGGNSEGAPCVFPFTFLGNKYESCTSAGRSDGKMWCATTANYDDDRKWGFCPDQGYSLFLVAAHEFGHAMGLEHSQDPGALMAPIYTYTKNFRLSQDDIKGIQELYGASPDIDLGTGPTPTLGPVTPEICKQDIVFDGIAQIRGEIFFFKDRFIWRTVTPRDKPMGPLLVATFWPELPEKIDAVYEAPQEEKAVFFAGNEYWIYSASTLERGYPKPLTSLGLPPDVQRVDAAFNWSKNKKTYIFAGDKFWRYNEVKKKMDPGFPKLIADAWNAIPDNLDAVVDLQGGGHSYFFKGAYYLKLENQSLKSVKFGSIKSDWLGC", "experiment": "human MMP-2 inhibitors, single-point check – biochemical, fluorescence, single concentration, counter-screen for CSN deneddylation inhibitor project, confirmation (AID 720655;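 active means corrected plate-normalized z-score of 5 or more, or -5 or less, or inhibition of 15% or more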;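 further: plate controls were DMSO wells with enzyme for no effect and buffer wells lacking MMP-2 for full effect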)", "conditions": "recombinant MMP-2, FRET substrate fluorescence, 60 min; at 16.6 µM"}, "Prothrombin (Bos taurus)": {"target": "Prothrombin (Bos taurus) (UniProt P00735)", "sequence (P00735 whole entry, looked up)": "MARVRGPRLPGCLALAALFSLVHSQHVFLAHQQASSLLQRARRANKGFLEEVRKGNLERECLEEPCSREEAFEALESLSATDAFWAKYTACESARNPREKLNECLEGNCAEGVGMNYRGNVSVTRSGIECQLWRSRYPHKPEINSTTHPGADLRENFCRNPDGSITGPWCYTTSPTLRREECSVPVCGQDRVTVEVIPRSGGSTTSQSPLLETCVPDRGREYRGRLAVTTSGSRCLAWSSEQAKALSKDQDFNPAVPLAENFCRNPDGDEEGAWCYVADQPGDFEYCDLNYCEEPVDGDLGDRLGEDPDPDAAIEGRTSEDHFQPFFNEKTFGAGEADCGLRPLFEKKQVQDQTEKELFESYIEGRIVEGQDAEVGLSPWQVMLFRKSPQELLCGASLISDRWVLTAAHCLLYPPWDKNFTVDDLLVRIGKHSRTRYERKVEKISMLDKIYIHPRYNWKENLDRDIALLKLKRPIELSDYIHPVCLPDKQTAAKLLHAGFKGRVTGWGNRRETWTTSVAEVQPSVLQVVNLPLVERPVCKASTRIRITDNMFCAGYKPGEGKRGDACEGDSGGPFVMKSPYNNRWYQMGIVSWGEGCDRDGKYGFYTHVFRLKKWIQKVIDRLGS", "experiment": "thrombin cleavage blockers, FP readout – biochemical, fluorescence polarization, single concentration, counter-screen for CSN deneddylation inhibitor project, confirmation (AID 720656;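 active means inhibition at or above a set limit, with a fluorescence interference ratio between 0.5 and a set maximum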)", "conditions": "bovine thrombin cleavage of Ub4-pepOG, at 16.6 µM, stronger effect = higher value"}, "[7]": {"experiment": "HIF-2a driven luciferase blockers, single dose – luminescence, 786-0 RCC cells, confirmation (AID 651580;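 active means mean inhibition across four replicates of at least 40 percent at the single tested concentration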)", "conditions": "HIF-2a luciferase reporter luminescence, overnight, at 18.8 µM, stronger effect = higher value"}, "[8]": {"experiment": "HIF-1a luciferase reporter signal reduction – MiaPaCa-2 cells, single concentration, counter-screen for HIF-2a inhibitor project, confirmation (AID 651589;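 active means mean inhibition of the reporter signal across four replicates at the single tested dose of 50% or more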)", "conditions": "MiaPaCa-2 HIF-1a luciferase reporter, desferoxamine, overnight; at 18.8 µM; stronger effect = higher value"}, "[9]": {"target": "Tumor necrosis factor receptor superfamily member 10B (Homo sapiens) (UniProt O14763)", "sequence (O14763 whole entry, looked up)": "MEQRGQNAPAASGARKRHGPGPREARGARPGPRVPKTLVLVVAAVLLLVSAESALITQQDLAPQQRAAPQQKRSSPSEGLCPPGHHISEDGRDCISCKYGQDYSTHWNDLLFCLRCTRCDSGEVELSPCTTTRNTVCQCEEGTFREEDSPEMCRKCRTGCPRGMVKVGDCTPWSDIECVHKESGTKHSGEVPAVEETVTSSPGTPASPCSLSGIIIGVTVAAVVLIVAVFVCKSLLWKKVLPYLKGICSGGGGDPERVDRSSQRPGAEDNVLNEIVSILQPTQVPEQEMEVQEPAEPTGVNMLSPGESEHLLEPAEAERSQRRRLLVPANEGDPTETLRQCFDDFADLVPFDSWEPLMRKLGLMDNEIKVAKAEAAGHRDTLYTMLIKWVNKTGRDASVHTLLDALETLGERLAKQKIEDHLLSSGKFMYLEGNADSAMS", "experiment": "viability loss of caspase-8 NB7 cells with TRAIL – with/without TRAIL, luminescence panel, confirmation (AID 651596; in the data active means activity above about 50%)", "conditions": "NB7 neuroblastoma + caspase-8, TRAIL sensitization, NB7 Caspase-8, with TRAIL, mean of runs, at 10 µM, stronger effect = higher value"}, "[10]": {"experiment": "viability loss of caspase-8 NB7 cells with TRAIL – with/without TRAIL, luminescence panel, confirmation (AID 651596)", "conditions": "NB7 neuroblastoma + caspase-8, without TRAIL, NB7 Caspase-8, without TRAIL, mean of runs, at 10 µM"}, "[11]": {"experiment": "inhibition of PEG-3 promoter luciferase signal – cell-based, HeLa, luciferase reporter, single concentration, confirmation (AID 602417;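 active means at 20 µM dose, 40% or more inhibition averaged across four replicates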)", "conditions": "HeLa PEG-Prom luciferase reporter, luminescence, overnight; at 20 µM; stronger effect = higher value"}, "PEG-3 [12]": {"target": "PEG-3 (UniProt Q6IN02)", "sequence (Q6IN02 whole entry, looked up)": "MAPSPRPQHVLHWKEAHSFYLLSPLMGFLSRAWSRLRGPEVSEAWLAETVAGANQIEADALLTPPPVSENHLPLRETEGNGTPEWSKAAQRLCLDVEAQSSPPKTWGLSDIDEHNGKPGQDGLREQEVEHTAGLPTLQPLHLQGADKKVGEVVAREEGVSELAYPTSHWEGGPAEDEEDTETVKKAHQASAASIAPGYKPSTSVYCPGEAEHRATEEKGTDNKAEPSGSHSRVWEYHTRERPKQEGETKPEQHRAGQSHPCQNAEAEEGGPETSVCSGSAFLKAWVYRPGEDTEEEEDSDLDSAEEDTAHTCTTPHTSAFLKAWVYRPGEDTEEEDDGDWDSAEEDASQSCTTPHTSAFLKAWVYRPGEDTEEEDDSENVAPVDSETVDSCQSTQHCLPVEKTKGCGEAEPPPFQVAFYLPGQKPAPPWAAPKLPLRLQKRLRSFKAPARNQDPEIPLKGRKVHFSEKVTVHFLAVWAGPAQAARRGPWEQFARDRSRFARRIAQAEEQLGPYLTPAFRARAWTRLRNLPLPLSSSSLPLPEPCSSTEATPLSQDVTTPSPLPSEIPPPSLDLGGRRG", "experiment": "inhibition of PEG-3 promoter-driven reporter – cell-based, HeLa, luciferase, CREF/GAPDH counter-screen panel, dose response (AID 624167)", "conditions": "CREF/GAPDH counter-screens; HeLa PEG-Prom luciferase reporter, overnight, run 1, dose range 1, at 100 µM (top of the series) unless noted"}, "PEG-3 [13]": {"target": "PEG-3 (UniProt Q6IN02)", "experiment": "inhibition of PEG-3 promoter-driven reporter – cell-based, HeLa, luciferase, CREF/GAPDH counter-screen panel, dose response (AID 624167)", "conditions": "CREF/GAPDH counter-screens; HeLa PEG-Prom luciferase reporter, overnight, run 2, dose range 1, at 100 µM (top of the series) unless noted"}}, "note": "This is one part of the list. Active and inactive are the calls of the source. Unless noted, how the calls were made is not given here.", "data": [{"smiles": "CN(C)S(=O)(=O)c1ccc2oc(SCC(=O)Nc3ccccc3F)nc2c1", "values": [{"measurement": "inhibition", "setting": "[1]", "value": "77.8% (active)"}, {"measurement": "activation (fluorescence interference)", "setting": "[2]", "value": "10.6% (inactive)"}, {"measurement": "IC50", "setting": "[3]", "value": "> 100 µM (inactive)"}]}, {"smiles": "COc1ccc(S(=O)(=O)/N=C2\\C=C(NS(=O)(=O)c3ccccc3)C(=O)c3ccccc32)cc1", "values": [{"measurement": "inhibition", "setting": "[1]", "value": "52.3% (active)"}, {"measurement": "activation (fluorescence interference)", "setting": "[2]", "value": "-7.09% (inactive)"}, {"measurement": "IC50", "setting": "[3]", "value": "> 100 µM (inactive)"}]}, {"smiles": "CCOC(=O)N1CCC(c2cc(=O)n(-c3ccccc3)[nH]2)CC1", "values": [{"measurement": "inhibition", "setting": "[1]", "value": "32.4% (inactive)"}, {"measurement": "activation (fluorescence interference)", "setting": "[2]", "value": "8.7% (inactive)"}]}, {"smiles": "CC(=O)Oc1c(C)cc(Cl)cc1C(=O)Nc1ccc([N+](=O)[O-])cc1Cl", "values": [{"measurement": "inhibition", "setting": "[4]", "value": "27.7% (active)"}]}, {"smiles": "O=C(NC(Cc1c[nH]c2ccccc12)C(=O)Nc1ccc(F)c([N+](=O)[O-])c1)c1cccs1", "note": "(stereo not given)", "values": [{"measurement": "inhibition", "setting": "[4]", "value": "24.8% (active)"}]}, {"smiles": "Cc1nc2ccccn2c1C(=O)/C=C/c1cccc([N+](=O)[O-])c1", "values": [{"measurement": "inhibition", "setting": "[4]", "value": "27.6% (active)"}]}, {"smiles": "O=C(Nc1ccccc1)c1ccccc1NS(=O)(=O)c1ccc(Cl)s1", "values": [{"measurement": "inhibition", "setting": "[4]", "value": "27.7% (active)"}]}, {"smiles": "CCN(CC)CCCN=C1N[C@@H](c2cccc(C(F)(F)F)c2)C(C(=O)OC)=C(C)N1CC", "values": [{"measurement": "inhibition", "setting": "[4]", "value": "30.4% (active)"}]}, {"smiles": "COc1ccc(CCNC(=O)c2cc3c(=O)n4ccccc4nc3n(Cc3ccco3)c2=N)cc1OC", "values": [{"measurement": "inhibition", "setting": "[4]", "value": "26.2% (active)"}]}, {"smiles": "C=CCN=C1NN=C(c2cc(C)n(CCOC)c2C)CS1", "values": [{"measurement": "inhibition", "setting": "[4]", "value": "31% (active)"}]}, {"smiles": "CC(C)Cn1c(N)c(C(=O)NCc2cccs2)c2nc3ccccc3nc21", "values": [{"measurement": "inhibition", "setting": "[1]", "value": "38.4% (inactive)"}, {"measurement": "activation (fluorescence interference)", "setting": "[2]", "value": "5.03% (inactive)"}, {"measurement": "inhibition", "setting": "[5]", "value": "99.2% (active)"}, {"measurement": "inhibition", "setting": "[6]", "value": "1.55% (inactive)"}, {"measurement": "inhibition", "setting": "Prothrombin (Bos taurus)", "value": "-0.76% (inactive)"}]}, {"smiles": "C=CCc1cccc(/C=N/NC(=O)c2ccc3nc[nH]c3c2)c1O", "values": [{"measurement": "inhibition", "setting": "[4]", "value": "26.2% (active)"}]}, {"smiles": "COc1ccc(/C=c2/sc3n(c2=O)C(c2ccccc2OC)C2=C(N=3)c3ccccc3CC2)cc1O", "note": "(stereo not given)", "values": [{"measurement": "inhibition", "setting": "[4]", "value": "29.6% (active)"}]}, {"smiles": "CN1CCN(CCCNC(=O)c2ccc(/C=C3\\Oc4ccccc4N(Cc4ccc(Cl)cc4)C3=O)cc2)CC1", "values": [{"measurement": "inhibition", "setting": "[1]", "value": "39.1% (inactive)"}, {"measurement": "activation (fluorescence interference)", "setting": "[2]", "value": "6.39% (inactive)"}, {"measurement": "inhibition", "setting": "[7]", "value": "-0.07% (inactive)"}, {"measurement": "inhibition", "setting": "[8]", "value": "106% (active)"}, {"measurement": "inhibition", "setting": "[5]", "value": "-18.2% (inactive)"}, {"measurement": "inhibition", "setting": "[6]", "value": "11.2% (inactive)"}, {"measurement": "inhibition", "setting": "Prothrombin (Bos taurus)", "value": "-9.75% (inactive)"}, {"measurement": "activity", "setting": "[9]", "value": 41.5, "unit": "%"}, {"measurement": "activity", "setting": "[10]", "value": 75, "unit": "%"}]}, {"smiles": "O=C(NC(Nc1ncc(S(=O)(=O)c2ccc([N+](=O)[O-])cc2)s1)(C(F)(F)F)C(F)(F)F)c1ccc(Cl)cc1", "values": [{"measurement": "inhibition", "setting": "[4]", "value": "29.5% (active)"}]}, {"smiles": "CCN(CC)CCNc1cc(C)nc2c1C(=O)C(=O)C=C2N1CCCCC1", "values": [{"measurement": "inhibition", "setting": "[4]", "value": "28.9% (active)"}]}, {"smiles": "CCc1ccc(S(=O)(=O)/N=C2\\C=C(Nc3ccc(C(=O)O)cc3)C(=O)c3ccccc32)cc1", "values": [{"measurement": "inhibition", "setting": "[4]", "value": "33.2% (active)"}]}, {"smiles": "C=CCn1c(CNc2ccc(C)cc2)nnc1SCC(=O)N/N=C/c1ccc(O)cc1O", "values": [{"measurement": "inhibition", "setting": "[4]", "value": "35.6% (active)"}]}, {"smiles": "O=C(CCNS(=O)(=O)c1ccccc1)NCCSc1ccc(Br)cc1", "values": [{"measurement": "inhibition", "setting": "[1]", "value": "40% (active)"}, {"measurement": "activation (fluorescence interference)", "setting": "[2]", "value": "5.12% (inactive)"}, {"measurement": "IC50", "setting": "[3]", "value": "> 100 µM (inactive)"}]}, {"smiles": "O=C(Nc1ccncc1NC(=O)c1cccc([N+](=O)[O-])c1)c1cccc([N+](=O)[O-])c1", "values": [{"measurement": "inhibition", "setting": "[4]", "value": "31% (active)"}]}, {"smiles": "Cc1ccc(N=C2NC(=O)/C(=C/C=C/c3ccco3)S2)cc1C", "values": [{"measurement": "inhibition", "setting": "[1]", "value": "26.1% (inactive)"}, {"measurement": "activation (fluorescence interference)", "setting": "[2]", "value": "20.6% (inactive)"}, {"measurement": "inhibition", "setting": "[5]", "value": "25.6% (inactive)"}, {"measurement": "inhibition", "setting": "[6]", "value": "13.5% (inactive)"}, {"measurement": "inhibition", "setting": "Prothrombin (Bos taurus)", "value": "7.38% (inactive)"}]}, {"smiles": "O=C(NNC(=O)c1ccccc1OCc1ccc(F)cc1)c1ccccc1O", "values": [{"measurement": "inhibition", "setting": "[4]", "value": "31.1% (active)"}]}, {"smiles": "CC(C)(C)C(=O)NC(=S)NNC(=O)c1ccc(-c2ccccc2)cc1", "values": [{"measurement": "inhibition", "setting": "[4]", "value": "28.9% (active)"}]}, {"smiles": "COc1ccccc1N(CC(=O)N/N=C/c1c(O)ccc2ccccc12)S(C)(=O)=O", "values": [{"measurement": "inhibition", "setting": "[4]", "value": "26.2% (active)"}]}, {"smiles": "Cc1ccc(-c2csc(=Nc3cccnc3)n2CCCn2ccnc2)cc1C", "values": [{"measurement": "inhibition", "setting": "[4]", "value": "24.3% (active)"}]}, {"smiles": "CCCCN(Cc1ccco1)C(=O)c1cc2c(=O)[nH]c3ccc(C)cc3c2s1", "values": [{"measurement": "inhibition", "setting": "[4]", "value": "23.8% (active)"}]}, {"smiles": "Cc1ccc(-c2cnc(C3CC3)o2)cc1S(=O)(=O)Nc1ccccc1", "values": [{"measurement": "inhibition", "setting": "[4]", "value": "33.6% (active)"}]}, {"smiles": "CCn1cc(CN2CCC(C(=O)Nc3cccc(-c4cccc(Cl)c4)c3)CC2)c(C)n1", "values": [{"measurement": "inhibition", "setting": "[1]", "value": "12.8% (inactive)"}, {"measurement": "activation (fluorescence interference)", "setting": "[2]", "value": "5.12% (inactive)"}, {"measurement": "inhibition", "setting": "[11]", "value": "95.8% (active)"}, {"measurement": "inhibition", "setting": "PEG-3 [12]", "value": 98.4, "unit": "%"}, {"measurement": "inhibition", "setting": "PEG-3 [13]", "value": 101, "unit": "%"}]}]}
